# Laboratory results from PubChem BioAssay AID720697 (Broad Institute, 2013).
# Measured potencies and affinities stand elsewhere. Inconclusive results are not listed. Calls of active or inactive are those of the source.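 How the source made its calls: active means signal loss with fitted half-maximal concentration at or below twice the top valid tested dose in every test run; inconclusive means runs disagree, flat 30 to 70% signal loss, or poor fit; inactive means all runs flat, opposite direction, or potency beyond limit.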
# Assay: general mammalian cell viability loss – inhibitor set, cherry-pick, set 2, cytotoxicity control for miR-122 modulator project, dose response (AID 720697);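 further: 0% = median of neutral control wells and -100% = MG132 positive control wells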
# Settings: HEK293T viability, CellTiter-Glo luminescence, 48 h; series mostly up to 26 µM; activity change, negative = cytotoxicity: at the top concentration
row,Compound,"activity change, negative = cytotoxicity"
1,CCNC(=O)C[C@H]1CC[C@H]2[C@@H](COc3ccc(NS(C)(=O)=O)cc3C(=O)N2C)O1,92.5% (inactive)
2,CNC(=O)C[C@H]1CC[C@@H]2[C@H](COc3ccc(NC(=O)c4cccc(OC)c4)cc3C(=O)N2C)O1,136% [at 23.5 µM] (inactive)
3,CN1C(=O)c2cc(NS(=O)(=O)c3cccc(F)c3)ccc2OC[C@@H]2O[C@@H](CC(=O)O)CC[C@@H]21,136% [at 23.5 µM] (inactive)
4,COc1cc(N)c(Cl)cc1NC(=O)c1ccccc1,140% (inactive)
5,CN1C(=O)c2cc(NC(=O)c3ccc4c(c3)OCO4)ccc2OC[C@H]2O[C@@H](CC(=O)O)CC[C@@H]21,128% (inactive)
6,COC(=O)C[C@H]1CC[C@@H]2[C@@H](COc3ccc(NC(=O)c4cnccn4)cc3C(=O)N2C)O1,116% (inactive)
7,O=C(c1cccnc1)N1C[C@H]2[C@@H](c3ccccc31)[C@H](CO)N2C(=O)C1CCCC1,94.1% [at 23.5 µM] (inactive)
8,COCC(=O)N1[C@H](CO)[C@@H](c2ccccc2)[C@H]1CNC(=O)c1ccccn1,106% [at 23.5 µM] (inactive)
9,CC(=O)N(C[C@@H]1N[C@@H](CO)[C@H]1c1ccc(-c2ccccc2)cc1)C(C)C,51.5% (inactive)
10,CCC(=O)N1C[C@H]2[C@@H](c3ccccc31)[C@H](CO)N2C(=O)Nc1ccccc1F,-17.6% [at 23.5 µM] (inactive)
11,COc1ccc(C(C#N)Nc2ccc(C)cc2)cc1 (centres undefined),1.55% (inactive)
12,CN1C(=O)c2cc(NC(=O)c3ccc4c(c3)OCO4)ccc2OC[C@@H]2O[C@@H](CC(=O)O)CC[C@@H]21,14.4% (inactive)
13,CC(C)NC(=O)Nc1ccc2c(c1)C(=O)N(C)[C@@H]1CC[C@H](CC(=O)NCC(F)(F)F)O[C@H]1CO2,117% (inactive)
14,CN(C)CCCNC(=O)C[C@@H]1CC[C@@H]2[C@@H](COc3ccc(NC(=O)NC4CCCC4)cc3C(=O)N2C)O1,65.9% [at 23.5 µM] (inactive)
15,C/C=C/c1ccc([C@H]2[C@@H](CO)N(Cc3ccccn3)[C@H]2CNC(=O)CC)cc1,144% (inactive)
16,C/C=C/c1ccc2c(c1)O[C@H](CN(C)C(=O)Nc1cccc(F)c1)[C@H](C)CN([C@@H](C)CO)S2(=O)=O,14.2% (inactive)
17,Cc1ccnc(Nc2nc(-c3c(C)nc4sccn34)cs2)c1,-69.2% (inactive)
18,CCC(=O)N1[C@H](CO)[C@H](c2ccccc2)[C@@H]1CN(C(C)C)S(C)(=O)=O,113% (inactive)
19,CC(=O)N1[C@H](CN(C(=O)c2ccc(F)cc2)C(C)C)[C@@H](c2ccccc2)[C@@H]1CO,113% (inactive)
20,COCC(=O)N(C[C@H]1N[C@@H](CO)[C@@H]1c1ccc(C2=CCCC2)cc1)C(C)C,27% (inactive)

row,Compound,"activity change, negative = cytotoxicity"
1,CC#CCCCC(=O)Nc1ccccc1C(=O)O,81.9% (inactive)
2,CCC(=O)NC[C@H]1[C@H](c2ccc(C3=CCCC3)cc2)[C@H](CO)N1C(C)=O,14.2% (inactive)
3,COc1cccc(C(=O)Nc2ccc3c(c2)C(=O)N(C)[C@H]2CC[C@H](CC(=O)NCc4ccc(F)cc4)O[C@@H]2CO3)c1,117% (inactive)
4,COc1cccc(NC(=O)Nc2ccc3c(c2)C(=O)N(C)[C@@H]2CC[C@H](CC(=O)O)O[C@H]2CO3)c1,90.2% (inactive)
5,COC(=O)C[C@H]1CC[C@@H]2[C@@H](COc3ccc(NC(=O)Nc4ccc(Cl)cc4)cc3C(=O)N2C)O1,128% (inactive)
6,COC(=O)C[C@@H]1CC[C@H]2[C@@H](COc3ccc(NC(=O)Nc4ccccc4C)cc3C(=O)N2C)O1,87.2% (inactive)
7,Cc1cc(C)cc(NC(=O)c2ccc(CSc3nnc(C)s3)cc2)c1,133% (inactive)
8,COC(=O)C[C@H]1CC[C@@H]2[C@@H](COc3ccc(NC(=O)c4ccc(F)c(F)c4)cc3C(=O)N2C)O1,82% (inactive)
9,CNC(=O)C[C@@H]1CC[C@H]2[C@@H](COc3ccc(NC(=O)c4ccc(C(F)(F)F)cc4)cc3C(=O)N2C)O1,95.8% [at 23.5 µM] (inactive)
10,CNC(=O)C[C@H]1CC[C@H]2[C@@H](COc3ccc(NC(=O)c4cccc(OC)c4)cc3C(=O)N2C)O1,85.8% (inactive)
11,O=C(NC[C@@H]1N[C@@H](CO)[C@H]1c1ccccc1)C1CCC1,14.5% (inactive)
12,CN1C(=O)c2cc(NC(=O)c3cccc(F)c3)ccc2OC[C@H]2O[C@H](CC(=O)N3CCc4ccccc4C3)CC[C@H]21,62.5% (inactive)
13,CCN(CC)CCNC(=O)c1ccc(NC(=O)c2cn(-c3ccc(F)cc3)nc2-c2cccc(OC)c2)cc1,-17.7% [at 6 µM] (inactive)
14,CO[C@H]1CN(C)C(=O)c2cc(NC(=O)Nc3ccc(Cl)c(Cl)c3)ccc2OC[C@@H](C)NC[C@@H]1C,-6.02% (inactive)
15,CCNC(=O)Nc1ccc2c(c1)C(=O)N(C)[C@H]1CC[C@H](CC(=O)NCCOC)O[C@@H]1CO2,-18.8% (inactive)
16,O=c1c2cc(N3CCOCC3)ccc2[nH]c(=S)n1CCCN1CCCC1,25.1% (inactive)
17,C/C=C/c1ccc([C@@H]2[C@@H](CO)N(C(C)=O)[C@H]2CN(C(=O)COC)C(C)C)cc1,-3.91% (inactive)
18,C/C=C/c1ccc([C@@H]2[C@@H](CN(C)C(=O)CC)N(C(=O)NC(C)C)[C@H]2CO)cc1,128% (inactive)
19,O=C(NC[C@H]1N[C@H](CO)[C@@H]1c1ccc(-c2ccccc2F)cc1)c1ccccc1,33.6% (inactive)
